Structures are written as SMILES. Where “and” joins values, the source holds several entries; their conditions need not be identical. Equal values may be shown once. Read-outs that look alike come from different tables or passages of the source.

One assay has as its system T1, MST1.
T1 construct: gene STK4
The settings on record: concentration: 1 μM, replicates: in singlicate, n = 1.

Another assay deals with T2, MST2.
T2 construct: gene STK3
As to conditions: concentration: 1 μM, replicates: in singlicate; n = 1.

The next assay relates to T3, MST3.
T3 construct: gene STK24
The settings on record: concentration: 1 μM, replicates: in singlicate, n = 1.

The next assay deals with MST4. The settings on record: concentration: 1 μM, replicates: in singlicate, n = 1.
Another assay concerns MTOR. As to conditions: concentration: 1 μM, replicates: in singlicate, n = 1.
For another assay, the system named is MUSK. The settings on record: concentration: 1 μM, replicates: in singlicate, n = 1.
The next assay concerns MYLK2. As to conditions: concentration: 1 μM, replicates: in singlicate, n = 1.
For the next assay, the system named is MYLK4. As to conditions: concentration: 1 μM, replicates: in singlicate, n = 1.
For a further assay, the system named is MYLK. The settings on record: concentration: 1 μM, replicates: in singlicate, n = 1.
A further assay has as its system MYO3A. As to conditions: concentration: 1 μM, replicates: in singlicate, n = 1.
Another assay has as its system MYO3B. The settings on record: concentration: 1 μM, replicates: in singlicate; n = 1.
A further assay relates to T4, NDR1.
T4 construct: gene STK38
The settings on record: concentration: 1 μM, replicates: in singlicate, n = 1.

The subject of the next assay is NDR2. The settings on record: concentration: 1 μM, replicates: in singlicate, n = 1.
The test system of another assay is NEK10. As to conditions: concentration: 1 μM, replicates: in singlicate, n = 1.
In a further assay the test system is NEK11. As to conditions: concentration: 1 μM, replicates: in singlicate, n = 1.
A further assay relates to NEK1. The settings on record: concentration: 1 μM, replicates: in singlicate, n = 1.
A further assay has as its system NEK2. The settings on record: concentration: 1 μM, replicates: in singlicate; n = 1.
The test system of the next assay is NEK3. As to conditions: concentration: 1 μM, replicates: in singlicate, n = 1.
Another assay has as its system NEK4. As to conditions: concentration: 1 μM, replicates: in singlicate; n = 1.
The subject of the next assay is NEK5. As to conditions: concentration: 1 μM, replicates: in singlicate, n = 1.
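Note: KINOMEscan kinase panel screen.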

As to `COc1ccc(Nc2nccc(N3CCC(NC(=O)Nc4cc(C)ccc4C)C3)n2)cc1` (centres unmarked) [GSK1379741], the “%Inh” value with MST1 stood at 0%; with MST2, 1%; in the assay with MST3 it was 0%; in the assay with MST4 it was 0%; in the assay with MTOR, 11%; with MUSK, 0%. For the same compound, the “%Inh” value with MYLK2 worked out at 0%; in the assay on MYLK4 it was 0%; in the assay on MYLK it was 0%; in the assay with MYO3A it was 0%; in the assay with MYO3B it was 0%; in the assay on NDR1 it was 7%. For the same compound, the “%Inh” value in the assay with NDR2 turned out to be 0%; in the assay on NEK10, 1%; with NEK11 it was 20%; in the assay on NEK1 it was 0%; with NEK2 it was 0%; in the assay with NEK3, 0%. For the same compound, the results for the “%Inh” value with NEK4 and with NEK5 were 0% and 6%, respectively.

`COc1cc2c(cc1OCCN1CCN(C)CC1)ncc1c3ccc(C#N)cc3[nH]c21`: the “%Inh” value with MST1 worked out at 0%; with MST2, 30%; in the assay on MST3 it was 36%; in the assay on MST4, 0%; in the assay with MTOR, 38%; in the assay with MUSK, 0%. The “%Inh” value was determined as 72% with MYLK2; 75% with MYLK4; 26% in the assay on MYLK; 0% with MYO3A; 0% in the assay on MYO3B; 52% with NDR1. Further, the “%Inh” value amounted to 0% with NDR2; 15% with NEK10; 0% in the assay on NEK11; 0% with NEK1; 48% in the assay on NEK2; 33% with NEK3. The “%Inh” value in the assay with NEK4 and in the assay with NEK5 was 0% throughout.

For the compound `Cc1nnc(-c2ccc3ncc(-c4ccc(S(C)=O)cc4)n3c2)o1` (centres unmarked), the “%Inh” value in the assay on MST1 is recorded as 0%; with MST2, 0%; in the assay with MST3, 14%; in the assay on MST4, 0%; in the assay with MTOR, 29%; with MUSK it was 0%. In addition, the “%Inh” value in the assay with MYLK2 is 8%; in the assay on MYLK4 it was 5%; in the assay with MYLK, 18%; in the assay on MYO3A, 0%; in the assay with MYO3B, 0%; with NDR1 it was 0%. The “%Inh” value with NDR2 is 0%; in the assay with NEK10, 0%; in the assay on NEK11, 0%; in the assay with NEK1, 0%; in the assay on NEK2, 12%; in the assay with NEK3, 36%. The “%Inh” value in the assay with NEK4 and in the assay on NEK5 was 0% in each case.

As to `Fc1ccc(-c2nn3c(OCC(F)(F)F)cccc3c2-c2ccncc2)cc1` [GW514784], the “%Inh” value with MST1 was found to be 0%; in the assay on MST2, 0%; with MST3, 12%; with MST4, 0%; in the assay on MTOR, 35%; in the assay with MUSK, 0%. The “%Inh” value is reported as 1% in the assay with MYLK2; 0% with MYLK4; 15% in the assay with MYLK; 72% with MYO3A; 0% in the assay with MYO3B; 11% with NDR1. Also, the “%Inh” value was 44% in the assay with NDR2; 11% in the assay on NEK10; 44% in the assay on NEK11; 2% in the assay on NEK1; 8% with NEK2; 0% in the assay on NEK3. The “%Inh” value in the assay with NEK4 was found to be 0%; in the assay with NEK5, 2%.

With `O=C(Nc1n[nH]c2cc(-c3cccc(F)c3)ccc12)C1CC1` [SB-735464], the “%Inh” value in the assay with MST1 turned out to be 11%; in the assay on MST2, 0%; in the assay with MST3, 17%; in the assay on MST4, 17%; in the assay on MTOR it was 0%; in the assay with MUSK, 0%. Further, the “%Inh” value in the assay on MYLK2 amounted to 77%; in the assay with MYLK4, 6%; in the assay on MYLK it was 2%; in the assay with MYO3A, 3%; in the assay on MYO3B, 0%; with NDR1, 25%. Moreover, the “%Inh” value turned out to be 11% with NDR2; 0% in the assay on NEK10; 37% in the assay on NEK11; 0% with NEK1; 0% in the assay on NEK2; 23% in the assay on NEK3. The “%Inh” value amounted to 14% in the assay on NEK4 and 0% in the assay with NEK5.

`Cc1nnc(-c2ccc3occ(-c4ccc(C(C)O)cc4)c3c2)o1` (centres unmarked): the “%Inh” value was 0% in the assay on MST1; 0% in the assay on MST2; 0% in the assay on MST3; 0% in the assay on MST4; 0% in the assay on MTOR; 4% with MUSK. Besides, the “%Inh” value with MYLK2 came out at 14%; in the assay with MYLK4, 4%; with MYLK, 26%; in the assay on MYO3A, 0%; in the assay on MYO3B it was 0%; in the assay with NDR1, 18%. Moreover, the “%Inh” value is given as 55% in the assay with NDR2; 30% in the assay on NEK10; 0% with NEK11; 0% with NEK1; 0% in the assay on NEK2; 3% in the assay with NEK3. In addition, the “%Inh” value with NEK4 and with NEK5 was 0% throughout.

For the compound `COc1cc2c(cc1OC[C@@H](O)CO)ncc1c3ccc(C#N)cc3[nH]c21`, the “%Inh” value in the assay with MST1 is recorded as 0%; in the assay with MST2 it was 67%; with MST3 it was 11%; with MST4, 12%; in the assay on MTOR it was 52%; in the assay on MUSK, 0%. The “%Inh” value is recorded as 44% in the assay with MYLK2; 99% in the assay with MYLK4; 3% in the assay on MYLK; 0% in the assay on MYO3A; 0% in the assay on MYO3B; 62% in the assay on NDR1. In addition, the “%Inh” value in the assay with NDR2 is on record as 15%; in the assay on NEK10, 18%; with NEK11, 0%; with NEK1, 0%; in the assay with NEK2 it was 23%; in the assay with NEK3, 37%. Moreover, the “%Inh” value in the assay with NEK4 and in the assay with NEK5 was 0% each time.

Take `NCCNS(=O)(=O)c1ccc(-c2ccnc3[nH]ccc23)cc1` [GSK977617]: the “%Inh” value in the assay with MST1 (1 µM) is 26% and 0%; with MST2, 0%; in the assay with MST3 (1 µM) it was 27% and 17%; in the assay on MST4 (1 µM) it was 13% and 0%; in the assay on MTOR (1 µM) it was 29% and 12%; in the assay with MUSK (1 µM), 30% and 35%. The “%Inh” value in the assay on MYLK2 (1 µM) was 75% and 42%; in the assay with MYLK4 (1 µM) it was 99.9% and 99.7%; in the assay with MYLK (1 µM), 74% and 59%; in the assay on MYO3A (1 µM) it was 37% and 16%; in the assay on MYO3B it was 0%; in the assay with NDR1 (1 µM), 70% and 58%. Also, the “%Inh” value was 77% and 60% in the assay on NDR2 (1 µM); 69% and 53% with NEK10 (1 µM); 24% and 0% in the assay on NEK11 (1 µM); 62% and 44% with NEK1 (1 µM); 0% with NEK2; 14% and 0% in the assay on NEK3 (1 µM). For the same compound, the “%Inh” value is 0% in the assay with NEK4; 44% and 25% in the assay with NEK5 (1 µM).

As to `NS(=O)(=O)c1cccc(-c2ccc3ncc(N4CCOCC4)nc3c2)c1` [GSK1535721], the “%Inh” value in the assay with MST1 was found to be 0%; in the assay on MST2 it was 0%; with MST3, 0%; with MST4 it was 0%; in the assay with MTOR it was 9%; in the assay on MUSK, 0%. For the same compound, the “%Inh” value in the assay on MYLK2 was found to be 0%; with MYLK4 it was 12%; in the assay with MYLK it was 2%; in the assay with MYO3A it was 15%; with MYO3B, 0%; in the assay on NDR1 it was 21%. For the same compound, the “%Inh” value with NDR2 came to 0%; with NEK10, 0%; with NEK11, 0%; in the assay with NEK1, 0%; with NEK2 it was 12%; in the assay with NEK3 it was 0%. Moreover, the entries for the “%Inh” value with NEK4 and in the assay on NEK5 were 0% and 8%, respectively.

For the compound `O=C(c1ccc(-c2cc(-c3c[nH]nc3-c3ccccn3)ccn2)cc1)N1CCOCC1` [GW812171], the “%Inh” value in the assay with MST1 is 4%; in the assay on MST2, 0%; with MST3 it was 0%; with MST4, 0%; with MTOR, 17%; in the assay with MUSK, 0%. The “%Inh” value in the assay with MYLK2 was 0%; in the assay on MYLK4, 26%; in the assay with MYLK, 0%; in the assay on MYO3A, 6%; in the assay with MYO3B it was 0%; in the assay on NDR1, 44%. The “%Inh” value in the assay on NDR2 is 0%; with NEK10, 18%; in the assay with NEK11 it was 0%; with NEK1, 0%; in the assay with NEK2, 0%; in the assay on NEK3, 25%. The “%Inh” value with NEK4 and in the assay with NEK5 was 0% each time.

These data come from paper PMC5540273 (PLoS ONE, 2017).
